# Rows were chosen to be rich in hits. Some 2.3% of all compounds tested hit in one or more screens of this group.
# GLS inh: qHTS for Inhibitors of Glutaminase (GLS); Glutaminase kidney isoform, mitochondrial (Homo sapiens), O94925; GLS enzymatic activity, qHTS titration; Potency, µM (series often up to 45.5 µM), for the others: at the highest dose activity change, negative = inhibition, actives largely listed as inhibitors; 410,000 tested, 0.21% active; AID 624170, 2012; further: on the % scale 0 is the no-effect control and ±100 the full control effect
# Target sequence (O94925 whole entry, looked up, canonical isoform): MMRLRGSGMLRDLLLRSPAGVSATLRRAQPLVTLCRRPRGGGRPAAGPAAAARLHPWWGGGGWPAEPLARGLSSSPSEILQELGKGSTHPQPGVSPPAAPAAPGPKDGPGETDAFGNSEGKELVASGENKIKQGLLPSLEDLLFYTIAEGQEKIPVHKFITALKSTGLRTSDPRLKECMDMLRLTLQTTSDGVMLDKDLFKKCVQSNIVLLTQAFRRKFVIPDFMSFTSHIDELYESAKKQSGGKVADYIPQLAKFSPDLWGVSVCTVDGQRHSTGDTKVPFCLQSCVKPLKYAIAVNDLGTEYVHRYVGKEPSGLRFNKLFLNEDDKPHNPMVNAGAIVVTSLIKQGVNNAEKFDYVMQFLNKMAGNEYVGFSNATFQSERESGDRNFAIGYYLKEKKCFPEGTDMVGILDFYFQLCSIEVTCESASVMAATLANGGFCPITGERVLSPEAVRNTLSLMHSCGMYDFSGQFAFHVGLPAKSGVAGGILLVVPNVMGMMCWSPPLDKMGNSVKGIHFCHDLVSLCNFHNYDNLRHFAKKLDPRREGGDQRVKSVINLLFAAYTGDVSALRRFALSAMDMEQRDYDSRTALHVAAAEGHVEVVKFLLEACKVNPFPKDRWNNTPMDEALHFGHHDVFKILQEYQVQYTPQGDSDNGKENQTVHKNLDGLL
#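 Read-out is an Amplex red fluorescence increase coupled through glutamate oxidase and HRP, measured before and after 30 min room-temperature incubation. hKGA is in 45 mM KH2PO4 (pH 8.2) with 0.02% Tween-20; glutamine added as 1mM solution.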
# GLP1R ag: qHTS of GLP-1 Receptor Agonists; 380,000 tested, 0.007% active; AID 624172, 2012; HEK293 GLP-1R CRE-luciferase, luminescence, 4-6 h; cells express a hypersensitive GLP-1R form; Glucagon-like peptide 1 receptor (Homo sapiens), P43220; Potency, µM (series often up to 45.6 µM), inactives show top-dose activation, usual class: activators; further: % of control where 0% means no effect
# GLP1R inv ag: qHTS of GLP-1 Receptor Inverse Agonists (Inhibition Mode). Glucagon-like peptide 1 receptor (Homo sapiens), P43220. 410,000 tested, 1.6% active. HEK293 GLP-1R CRE-luciferase, luminescence, 24 h; GLP-1R form is constitutively active. Potency, µM (series often up to 38.3 µM), inactives show top-dose activity change, negative = inhibition, usual class: inhibitors; further: on the % scale 0 is the no-effect control and ±100 the full control effect; nearly all actives have a fitted effect of over 55% in size
#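 HEK293 cells stably co-expressing constitutively active GLP-1R and a cAMP-responsive luciferase reporter were seeded in DMEM with 10% Nu serum, given compounds after 12 h, and incubated 24 h at 37 deg C. Luminescence was then read.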
# PTHR1 agonist: qHTS for PTHR1 Agonists: Primary Screen | HEK293 GP2 PTHR1 cells, GloSensor cAMP luminescence, 1 h | Potency, µM (top dose mostly 115 µM), for inactives: at the top dose activation, hits mostly activators | 410,000 tested, 0.075% active | Parathyroid hormone/parathyroid hormone-related peptide receptor (Homo sapiens), Q03431; further: nearly all actives have a fitted effect of over 55% in size
#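 HEK-293-derived GP2 cells expressing PTHR1 and a GloSensor cAMP reporter, 3,000/well, plated overnight, given luciferin plus IBMX (each 0.5 mM as added) for 1 h at 37 °C, then compound for 1 h at 37 °C. Luminescence was read after 15 min at room temperature.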
# Glioma ERSR ind: qHTS for Inducers of the Endoplasmic Reticulum Stress Response (ERSR) in Human Glioma: qHTS; U87-MG GRP78 promoter luciferase reporter, 16 h; Potency, µM, without a hit: at the top dose activation, hits mostly activators; 420,000 tested, 0.02% active; AID 602332, 2012; further: series mostly up to about 76 µM; % of control where 0% means no effect; nearly all actives have a fitted effect of over 35% in size
#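 Stably transfected U87-MG glioma cells carrying a GRP78-based luciferase sensor; 16 h compound incubation. Luminescence end-point read 10 min after Bright-Glo addition at room temperature.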
# 12-LOX inh: Primary qHTS assay for inhibitors of human arachidonate 12S-lipoxygenase (ALOX12): Round 2; Polyunsaturated fatty acid lipoxygenase ALOX12 (Homo sapiens), P18054; purified 12hLO, xylenol orange hydroperoxide absorbance; Potency, µM (series often up to 108 µM), for inactives: at the top dose activity change, negative = inhibition, hits mostly inhibitors; 580,000 tested, 1.1% active; AID 1671190, 2021; further: on the % scale 0 is the no-effect control and ±100 the full control effect
#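 Purified human 12hLO (150 nM final) in 25 mM Hepes, 0.01% Triton X-100, pH 7.0 was preincubated 15 min at room temperature with compound. Then 40 uM arachidonic acid was added, 30 min. Hydroperoxide was read by Fe-XO absorbance ratio 573/405 nm.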
# * marks the source's active call; other numbers are inactive results; i = inactive; ? = inconclusive; · = no result given; [ ] = dose if it differs, or a comment. The call rests on the fitted dose curve; in most records, active means well fitted curve in the direction sought with a large enough effect; inconclusive means small, poorly fitted or top-dose-only effect, or another doubt; inactive means no such curve, though single readings can be large; an effect the other way counts as inactive or inconclusive. Potency means the concentration at half of the fitted maximal effect.
SMILES,GLS inh,GLP1R ag,GLP1R inv ag,PTHR1 agonist,Glioma ERSR ind,12-LOX inh
CCc1nc(NCCN2CCOCC2)c2oc3ccccc3c2n1,-2.8%,16.2%,2.9%,-4.8%[57.5 µM],-4.4%,14.1µM*
FC(F)(F)c1cccc(NC(=S)Nc2ccc(Cl)c(Cl)c2)c1,10.2%,0.4%,?,-21.1%,-6.7%,0.0%
COC(=O)c1ccc2nc(-c3ccc(C)cc3)c(Cc3ccsc3)n2c1,-3.7%,0.2%,?,-91.2%,-2.6%,39.8µM*
CC(Oc1cccc(Br)c1)C(=O)NNC(=O)c1ccc2c(c1)NC(=O)CCS2 (stereo unspecified),·,·,·,·,·,44.7µM*
Cc1cccc(NC(=O)CC2CC3CCC2C3)c1 (stereo unspecified),·,·,·,·,·,1.8%
CC1c2ccccc2SC(CCCN(C)C)c2ccccc21 (stereo unspecified),-7.1%,19.2%,11.2µM*,i,0.0%,-5.2%
COc1cc(OC)cc(C(=O)Nc2nc(CC(=O)NCCc3ccccc3)cs2)c1,-5.0%,9.2%,?,i,0.2%,?
CCOC(=O)C1(CCOc2ccccc2)CCN(Cc2cccc(OC)c2OC)CC1,1.1%,20.8%,10µM*,-17.4%,-4.1%,12.1%
COC(=O)C1C(=O)C2=C(CC1C)NC(C)=C(C(=O)OCc1ccc(OC)cc1)C2c1ccc(C)o1 (stereo unspecified),-4.1%,2.8%,-35.3%,?,-4.2%,-8.0%
COc1ccc(-c2csc(NCCc3ccc(OC)c(OC)c3)n2)cc1,·,·,·,·,·,1.2%
O=C(c1cccc(F)c1)N1CCC[C@@]2(CCN(C(c3ccccc3)c3ccccc3)C2)C1,·,·,·,·,12.6µM*,-29.6%[57.4 µM]
CCCN1CCC(N2CCN(c3ccc([N+](=O)[O-])cc3)CC2)CC1,-2.8%,-4.4%,?,i,0.2%,0.891µM*
Cn1cc(CN(C(=O)Nc2ccccc2)C2CCCCC2)c2ccccc21,6.4%,-4.0%,10µM*,-0.7%,-4.0%,-4.9%
Cc1ccc(CN2C(=O)[C@@H]3C[C@@H](O)CN3C3(CN(Cc4ccccc4F)C3)C2=O)o1,·,·,·,·,·,2.9%[176 µM]
Cc1cnc(CNc2ncncc2-c2ccccc2C(F)(F)F)cn1,·,·,·,·,0.3%,22.4µM*
CCc1ccccc1NC(=O)N1CCC(N2CCN(Cc3ccccn3)C(=O)C2=O)CC1,·,·,·,·,·,0.8%
Cc1ccn2c(Nc3ccc4c(c3)OCO4)c(-c3ccccn3)nc2c1,11.2µM*,5.2%,3.4%,-8.0%,-6.8%,20.1%
O=C(NC1(C(F)(F)F)C(=O)Nc2c1c(=O)[nH]c(=O)n2-c1ccccc1)c1cccs1 (stereo unspecified),·,·,·,·,·,-8.4%
Cc1cccc(NC(=S)NC2CCCCCC2)c1C,4.2%,2.2%,?,-6.6%,-4.4%,50.1µM*
CC(=O)N(Cc1cc2cccc(C)c2[nH]c1=O)C(C)(C)C,·,·,·,·,·,32.6%
CC(C)Nc1nc(-c2ccc(S(=O)(=O)N3CCCCCC3)cc2)cs1,·,·,·,·,·,-5.8%
Cc1sc(-c2nc(-c3cccc(F)c3)no2)cc1S(=O)(=O)N1CCC(C)CC1,·,·,·,·,·,2.2%
CC(O)CNc1nc2c(c(=O)n(Cc3ccc(Cl)cc3)c(=O)n2C)n1C (stereo unspecified),11.2µM*,21.0%,4.6%,?,-2.8%,-4.7%
CCc1ccc(OCCCOc2ccccc2/C=N/NC(=O)c2cccc(Cl)c2)cc1,·,·,·,·,·,-2.8%
C[n+]1cc(C(=O)N2CCCCC2)ccc1/C=C/c1c[nH]c2ccccc12,4.8%,-0.8%,-11.9%,-6.6%,0.5%,20µM*
SMILES,GLS inh,GLP1R ag,GLP1R inv ag,PTHR1 agonist,Glioma ERSR ind,12-LOX inh
O=C(c1cc(-c2ccc(Br)cc2)nc2ccccc12)N1CCN(c2ccccc2O)CC1,6.8%,6.6%,2.51µM*,-20.5%,3.4%,-29.1%
Cc1c(Cl)cccc1NC(c1ccc(F)cc1)c1nnc(-c2ccccc2)o1 (stereo unspecified),-4.1%,·,8.91µM*,i,0.4%,-20.4%
O=C(c1cc2ccccc2[nH]1)N1CCC2(C1)NC(=O)N(Cc1ccc(F)cc1)C2=O (stereo unspecified),·,·,·,·,·,-11.5%
O=C(c1ccc(=O)oc1)N1CCOCC1,11.2µM*,-0.1%,-0.5%,?,-4.1%,?
Oc1ccc(Nc2nc(-c3ccc(Cl)cc3)nc3ccccc23)cc1,16.7%,·,?,i,-11.6%,-25.0%
CCC1=NN(C(=O)c2ccc(Cl)cc2)C(O)(c2ccc(C)cc2)C1 (stereo unspecified),-4.8%,8.1%,2.82µM*,-19.0%,4.4%,?
CCOc1ccc(NC(=O)Cn2c(-c3ccccc3)nc(C)cc2=O)cc1,·,·,·,·,·,44.6%
Oc1ccc(/C=N/n2cc(-c3ccccc3)[nH]c2=S)cc1,5.4%,-2.1%,22.2%,-13.7%,1.0%,15.8µM*
COc1ccccc1N(C)S(=O)(=O)c1ccc(Cl)c(C(=O)OCc2c(C)noc2C)c1,-0.5%,17.0%,10µM*,-22.0%,-4.1%,-0.5%
CC(C)n1nc(C(=O)NCCCC(=O)O)c2ccccc2c1=O,·,·,·,·,·,9.8%
CC(C)Cn1c(SCC(=O)Nc2ccc(C(=O)O)cc2)nnc1-c1ccc(Cl)cc1,·,·,·,·,·,9.8%
COc1cc(NC(=O)CSCc2cnn(-c3ccccc3)c2-n2cccc2)cc(OC)c1,-18.0%,1.2%,3.16µM*,-11.8%[57.5 µM],-3.5%,1.6%
CCN1/C(=C/c2ccc3cc(C)ccc3[n+]2CC)Sc2ccc3sccc3c21,22.9%,1.6%,?,-18.7%,-1.2%,·
COc1ccc(C(=O)NC(=S)Nc2ccc(CN3CCOCC3)cc2)cc1,-2.3%,3.0%,-16.7%,-18.2%,3.0%,?
COc1ccc(NC(=O)CN(C)C(=O)c2cccc(-n3cccc3)c2)cc1,?,11.5%,?,i,-0.2%,-29.4%
Cc1ccc(S(=O)(=O)NCC(c2ccccc2)N2CCN(c3ccc(F)cc3)CC2)cc1 (stereo unspecified),16.9%,2.5%,?,-18.1%,-4.0%,-0.1%
Cc1ccc(-c2csc3nc4cc(C(N)=O)ccc4c(=O)n23)cc1,-0.4%,4.3%,5.6%,-9.5%,-0.3%,17.8µM*

# Assay outcomes deposited in PubChem BioAssay by National Center for Advancing Translational Sciences (NCATS).
